This is one part of the list. Unmarked numbers belong to inactive results. Activity calls are given as the source filed them.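 Rule for the calls, unless noted: active = mean inhibition across triplicate wells above the cutoff set by the earlier primary insulin-degrading enzyme screen (cut at about 16% in these data); inactive = the rest.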
Each compound was assayed against Oxytocin receptor (Homo sapiens) (UniProt P30559) (assay: oxytocin receptor activation, retest of hits – fluorescence, CHO-OTR cells, triplicate, confirmation (AID 434963;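 active = mean activation above about 20% derived from the earlier single-dose screen, limit read from the data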;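 note: peak over minimum fluorescence ratio per well during a 100 second FLIPR read; 0% = DMSO alone and 100% = oxytocin high control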)). Conditions: Fluo-8 calcium fluorescence, agonist, at 3 µM, stronger effect = higher value.
Oxytocin receptor (Homo sapiens), sequence (P30559 whole entry, looked up): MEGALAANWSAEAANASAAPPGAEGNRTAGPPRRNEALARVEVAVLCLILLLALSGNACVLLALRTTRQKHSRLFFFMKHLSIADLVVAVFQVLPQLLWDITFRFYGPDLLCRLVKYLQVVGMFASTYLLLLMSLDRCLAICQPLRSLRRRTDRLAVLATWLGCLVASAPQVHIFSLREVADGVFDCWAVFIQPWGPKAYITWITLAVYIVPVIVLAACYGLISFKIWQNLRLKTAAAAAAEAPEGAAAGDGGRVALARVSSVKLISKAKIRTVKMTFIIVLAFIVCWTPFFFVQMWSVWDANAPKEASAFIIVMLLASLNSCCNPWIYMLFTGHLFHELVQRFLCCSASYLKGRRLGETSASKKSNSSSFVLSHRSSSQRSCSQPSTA

Which activation does the source give for `COc1ccc(NS(=O)(=O)c2ccc(Oc3c(C#N)cccc3C#N)cc2)cc1` here?
Its activation is 17.5%.

How did the activation turn out when `CCOc1ccc(Cn2nnc(C(=O)Nc3ccc(OC)cc3OC)c2N)cc1` was run?
Its activation is 16.4%.

For `CN(C)S(=O)(=O)c1ccc(Oc2ccc(S(=O)(=O)N(C)C)cc2)cc1`, which activation is on record?
The activation was 11.7%.

`CCc1ccc(-c2nn(-c3ccccc3)cc2CSC(=N)N)cc1` was tested. Which activation did it give?
The activation was 11%.

How did the activation turn out when `COc1cc(/C=C2/SC(=S)N(Cc3ccccc3)C2=O)cc(OC)c1O` was run?
The activation was 29.3% (active).

How did the activation turn out when `Cc1cc(S(=O)(=O)c2cc3ccc(O)c(C)c3oc2=O)ccc1F` was run?
Its activation is 16%.

The compounds below were run against Vasopressin V1a receptor (Homo sapiens) (UniProt P37288) (assay: activators of vasopressin V1R in CHO cells – cell-based, triplicate, fluorescence, counter-screen for OXTR agonist project (AID 434991;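 active = mean activation over triplicate exceeds the hit threshold set in the earlier primary screen, cut at about 20% in these data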;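 note: peak over basal fluorescence ratio within a 100 second read; 0% = DMSO alone and 100% = 3 nM vasopressin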)). Conditions: Fluo-8 calcium fluorescence, at 3 µM, stronger effect = higher value.
Vasopressin V1a receptor (Homo sapiens), sequence (P37288 whole entry, looked up): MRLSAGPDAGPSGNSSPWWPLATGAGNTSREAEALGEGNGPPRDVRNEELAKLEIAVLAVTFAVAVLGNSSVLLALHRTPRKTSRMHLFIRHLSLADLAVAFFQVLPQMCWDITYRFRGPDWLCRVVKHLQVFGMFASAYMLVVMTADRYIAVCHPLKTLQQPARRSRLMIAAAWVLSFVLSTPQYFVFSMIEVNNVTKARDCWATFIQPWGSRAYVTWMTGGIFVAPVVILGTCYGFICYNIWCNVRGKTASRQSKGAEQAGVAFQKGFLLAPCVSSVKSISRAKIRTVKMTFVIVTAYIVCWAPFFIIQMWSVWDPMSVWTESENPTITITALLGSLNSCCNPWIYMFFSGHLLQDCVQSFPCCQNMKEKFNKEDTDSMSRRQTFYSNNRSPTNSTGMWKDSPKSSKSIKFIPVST

For `COc1ccc(NS(=O)(=O)c2ccc(Oc3c(C#N)cccc3C#N)cc2)cc1`, which activation is on record?
The activation was 13.7%.

Which activation does the source give for `CCOc1ccc(Cn2nnc(C(=O)Nc3ccc(OC)cc3OC)c2N)cc1` here?
The activation was 14.5%.

`CN(C)S(=O)(=O)c1ccc(Oc2ccc(S(=O)(=O)N(C)C)cc2)cc1` was tested. Which activation did it give?
Its activation is 11.1%.

For `CCc1ccc(-c2nn(-c3ccccc3)cc2CSC(=N)N)cc1`, which activation is on record?
Its activation is 7.29%.

For `COc1cc(/C=C2/SC(=S)N(Cc3ccccc3)C2=O)cc(OC)c1O`, which activation is on record?
The activation was 38.2% (active).

With `Cc1cc(S(=O)(=O)c2cc3ccc(O)c(C)c3oc2=O)ccc1F` as the compound, how does the activation read?
Its activation is 13.1%.

Each compound was assayed against Insulin-degrading enzyme (Homo sapiens) (UniProt P14735) (assay: cellular IDE Abeta-cleavage inhibition – fluorescence polarization, HEK cells, FAbetaB substrate, confirmation (AID 435028;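 note: 0% = DMSO wells and 100% = 60 µM reference IDE inhibitor Ii1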)). Conditions: at 5.59 µM, stronger effect = higher value.
Insulin-degrading enzyme (Homo sapiens), sequence (P14735 whole entry, looked up): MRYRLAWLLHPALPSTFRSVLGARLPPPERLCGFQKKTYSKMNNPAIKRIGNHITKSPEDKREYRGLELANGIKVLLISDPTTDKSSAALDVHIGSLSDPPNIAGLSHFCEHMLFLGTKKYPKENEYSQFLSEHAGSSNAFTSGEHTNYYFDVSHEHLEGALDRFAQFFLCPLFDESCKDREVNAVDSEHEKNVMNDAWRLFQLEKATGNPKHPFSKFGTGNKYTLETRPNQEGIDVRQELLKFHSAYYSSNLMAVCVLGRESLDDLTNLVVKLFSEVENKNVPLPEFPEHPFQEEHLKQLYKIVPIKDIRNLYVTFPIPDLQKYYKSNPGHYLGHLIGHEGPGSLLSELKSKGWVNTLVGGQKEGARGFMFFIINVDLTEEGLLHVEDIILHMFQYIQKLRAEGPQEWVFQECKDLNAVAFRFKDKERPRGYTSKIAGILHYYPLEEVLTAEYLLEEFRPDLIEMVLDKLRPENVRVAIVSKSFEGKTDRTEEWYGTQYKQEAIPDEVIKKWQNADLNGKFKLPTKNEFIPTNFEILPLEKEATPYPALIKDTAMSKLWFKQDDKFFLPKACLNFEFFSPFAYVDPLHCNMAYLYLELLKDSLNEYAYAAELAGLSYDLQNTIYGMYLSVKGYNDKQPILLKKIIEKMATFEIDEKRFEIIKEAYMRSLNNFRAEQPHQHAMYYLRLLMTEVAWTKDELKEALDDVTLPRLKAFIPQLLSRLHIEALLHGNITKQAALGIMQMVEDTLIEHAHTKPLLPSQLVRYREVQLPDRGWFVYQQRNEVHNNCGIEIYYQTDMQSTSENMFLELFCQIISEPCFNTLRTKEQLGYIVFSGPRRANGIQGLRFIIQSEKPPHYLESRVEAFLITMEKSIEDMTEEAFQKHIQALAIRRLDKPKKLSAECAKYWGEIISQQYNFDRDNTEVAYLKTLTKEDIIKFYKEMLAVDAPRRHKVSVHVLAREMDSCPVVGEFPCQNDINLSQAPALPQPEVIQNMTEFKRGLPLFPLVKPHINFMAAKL

How did the inhibition turn out when `CCCC(=O)Nc1c(O)c2ccccc2[nH]c1=O` was run?
Its inhibition is 2.78%.

How did the inhibition turn out when `O=C(N/N=C/c1ccc(OC(=O)c2ccccc2Cl)cc1)c1ccc(O)cc1` was run?
Its inhibition is 4.51%.

How did the inhibition turn out when `CCOC(=O)CC1C(=O)NCCN1c1nc2c(C)cccn2c(=O)c1/C=C1\SC(=S)N(C(C)CC)C1=O` (configuration not stated) was run?
The inhibition was 27.1% (active).

For `CN(C)c1ccc(/C=C2\NC(=S)N(Cc3ccccc3)C2=O)cc1`, which inhibition is on record?
Its inhibition is 135% (active).

For `Cc1cccc(-n2c(Cc3cc(=O)[nH]c(=O)[nH]3)nnc2SCC(=O)Nc2cccc(C(F)(F)F)c2)c1`, which inhibition is on record?
The inhibition was 6.02%.

For `Oc1ccc(-c2onc3ccc(Cl)cc23)cc1`, which inhibition is on record?
The inhibition was 101% (active).

For `O=C(Nc1ccc(Sc2ccc(Br)cc2)cc1)c1ccco1`, which inhibition is on record?
The inhibition was 14.3%.

Which inhibition does the source give for `NC(=O)c1c(Nc2nc3c(F)cccc3s2)sc2c1CCCC2` here?
The inhibition was 12.7%.

How did the inhibition turn out when `CC(C(=O)c1ccc(-c2ccccc2)cc1)[n+]1cccc(Br)c1` (configuration not stated) was run?
The inhibition was 16.4% (active).

How did the inhibition turn out when `Cc1cc(Cl)ccc1OCCCC(=O)NCc1ccncc1` was run?
Its inhibition is 7.81%.

With `O=C(Nc1ccc(Cl)c(Cl)c1)N1CC=C(c2ccccc2)CC1` as the compound, how does the inhibition read?
Its inhibition is 4.7%.

Which inhibition does the source give for `COc1ccc(N2CCN(C(=O)/C(C#N)=C/c3ccccc3)CC2)cc1` here?
The inhibition was 8.71%.

For `CCN1/C(=C/c2ccc3ccc(C)cc3[n+]2CC)Sc2ccccc21`, which inhibition is on record?
Its inhibition is 55.5% (active).

For `O=C(C1=C[C@H](c2coc3ccccc3c2=O)C[C@H](OCc2ccc(CO)cc2)O1)N1CCN(Cc2ccccc2)CC1`, which inhibition is on record?
The inhibition was 2.63%.

How did the inhibition turn out when `CS(=O)(=O)N(Cc1ccccc1)c1ccc(C(=O)NN=C2CCCCCC2)cc1` was run?
The inhibition was 3.28%.

`Cc1c(C(=O)Nc2cccc(-c3nnc4n3CCCCC4)c2)oc2ccccc12` was tested. Which inhibition did it give?
The inhibition was 5.89%.

For `N#C/C(=C\c1ccc(N2CCOCC2)o1)C(=O)N1CCOCC1`, which inhibition is on record?
The inhibition was 14.7%.

With `O=C(Oc1c(-c2ccco2)oc2ccccc2c1=O)c1cccnc1` as the compound, how does the inhibition read?
Its inhibition is 93% (active).

With `CC1(C)Cc2cccc(OCC(=O)N3CCN(c4ccc([N+](=O)[O-])cc4)CC3)c2O1` as the compound, how does the inhibition read?
Its inhibition is 4.72%.

For `CC(=O)c1cc(NC(=O)c2ccccc2)c(=O)oc1/C=C/N(C)C`, which inhibition is on record?
Its inhibition is 31% (active).

Which inhibition does the source give for `CCN(CC)c1ccc2cc(C(N)=O)/c(=N\NC(=O)c3ccncc3)oc2c1` here?
Its inhibition is 85.5% (active).

For `C=CCC1=C/C(=C\c2c(N)n3nc(CC(=O)N4CCOCC4)sc3nc2=O)C=C(OC)C1=O`, which inhibition is on record?
The inhibition was 25.9% (active).

With `Cn1c2ccccc2c2cc(/C=C(\NC(=O)c3ccccc3)C(=O)NCC(=O)O)ccc21` as the compound, how does the inhibition read?
The inhibition was 17.3% (active).

With `Cc1cccc(N2CCN(C(=O)c3cccc(N4C(=O)C5C6C=CC(C6)C5C4=O)c3)CC2)c1C` (configuration not stated) as the compound, how does the inhibition read?
The inhibition was 31.1% (active).

For `COc1cc(/C=C(\C#N)c2nc3ccccc3[nH]2)ccc1O`, which inhibition is on record?
The inhibition was 134% (active).

Which inhibition does the source give for `CCCc1nc(SCC(=O)Nc2ccc(S(=O)(=O)N(C)C)cc2)c2ccccc2n1` here?
Its inhibition is 6.74%.

Which inhibition does the source give for `O=C(/C=C/c1ccc(OCc2c(F)cccc2Cl)cc1)N1CCOCC1` here?
Its inhibition is 12.4%.

How did the inhibition turn out when `Cc1nn(C)cc1C(=O)c1ccccc1` was run?
The inhibition was 3.52%.

Which inhibition does the source give for `O=C(CCc1ccc(S(=O)(=O)N2CCOCC2)cc1)Nc1ccc2ccccc2c1` here?
Its inhibition is 8.6%.

For `COc1cc(/C=C2/SC(=S)N(Cc3ccccc3)C2=O)cc(OC)c1O`, which inhibition is on record?
The inhibition was 142% (active).

`CCN1CCCC1CNc1ncnc2c1[nH]c1ccc(F)cc12` (configuration not stated) was tested. Which inhibition did it give?
Its inhibition is 3.64%.

For `CN1/C(=c2/s/c(=C3/C(=O)N(c4ccccc4)NC3=Nc3ccccc3)n(C)c2=O)C(C)(C)c2ccccc21`, which inhibition is on record?
The inhibition was 8.19%.

`CCC(=C/c1sc2ccc3ccccc3c2[n+]1C)/C=C1\Sc2ccc3ccccc3c2N1C` was tested. Which inhibition did it give?
The inhibition was 13.4%.

With `CCCCc1cc(=O)oc2c(C)c(OCC(=O)N3CCC(C(N)=O)CC3)ccc12` as the compound, how does the inhibition read?
The inhibition was 8.74%.

Which inhibition does the source give for `CCOc1cc2c(Cl)ncnc2c(OCC)c1OCC` here?
Its inhibition is 4.73%.
